In PubChem BioAssay (EPA / NIEHS) one finds outcome and AC50 data, which are given here for 26 compounds.

Assay [1] in a line: TAMU_PeakParms_SingleDonor1434_Chronotropy: Texas A&M University (TAMU) 1.5-hr Human Induced Pluripotent Stem Cell (iPSC)-derived Cardiomyocytes Calcium (Ca+2) Flux Assay for Cardiotoxicity: Chronotropy (changes in peak frequency) (AID 2284217). Particulars: actives raise or lower the signal. As to the method: TAMU_PeakParms is a cell-based, multiplexed-readout assay that uses iPSC-derived cardiomyocytes with measurements taken at 1.5 hours after chemical dosing in a microplate: 384-well plate.TAMU_PeakParms_SingleDonor1434_Chronotopy is a phenotype derived from the peak.freq.avg parameter and uses an EC05 as its POD (5% increase in beat rate, compared to controls). Peak.Freq.Avg measures the average peak frequency, in beats per second, using Fluorescence intensity as a functional reporter from Calcium (Ca+2) flux assay technology. Before modeling, data is preprocessed to remove data points where there is a cessation of beating (where peak.freq.avg equals 0) to ensure the capture of the upwards response that isn't confounded by the drop in beat rate at higher concentrations and to ensure the drop in beat rate is captured before asystole, which is captured elsewhere.Data from the assay component TAMU_PeakParms_SingleDonor1434_Chronotropy was analyzed into 1 assay endpoint. This assay endpoint, TAMU_PeakParms_SingleDonor1434_Chronotropy_Negative, was analyzed with bidirectional fitting relative to DMSO as the negative control and baseline of activity. Using a type of functional reporter, gain or loss-of-signal activity can be used to understand changes in the cardiac function. To generalize the intended target to other relatable targets, this assay endpoint is annotated to the cardiomyocyte function intended target family, where the subfamily is lowered beat rate.
Each test compound from the chemical master plates was transferred into new tissue culture-treated 384-well microplates using acoustic dispensing (Labcyte Echo 550, Beckman Coulter, Indianapolis, IN) in amounts that would result in 5x concentrations (1, 5, 50, 500 uM) in the working plate in a final volume of 50 uL. Chemicals were randomly divided into 16 separate 384-well plates for screening such that the outer-most wells were left empty (308 wells were used on each plate). Fifteen of the plates contained unique test chemicals (n = 65 chemicals, 4 concentrations, one replicate each), positive controls (n = 10 chemicals, one concentration, 3 replicates each), vehicle (0.5% DMSO, n = 12), and media-only (n = 6) wells. Plate 16 contained test chemicals (n = 54 chemicals, 4 concentrations, one replicate each), inter-plate replicates (n = 11 chemicals with replicates, 4 concentrations, one replicate each), and the same design of positive controls and vehicle- and media-only wells as other plates. These plates were stored at -80C until the day of the assay. On assay day, the 5x concentrated chemical working plate was prepared by adding 50 uL cardiomyocyte maintenance medium containing 2.5% v/v DMSO to each well of the microplates. Then, 12.5 uL of 5x concentrated test chemical solution was added to the test plate to yield final concentrations of 0.2, 1, 10, and 100 uM in 0.5% v/v DMSO using the liquid handling robotics of the FLIPR Tetra. FLIPR Tetra settings were optimized to mix and then transfer test chemicals to the microplate at height = 40 uL, speed = 1 uL/sec, and removal speed = 6 mm/sec, resulting in a total volume of 62.5 uL/well with 0.5% v/v DMSO in cardiomyocyte maintenance medium. Immediately after chemical transfer, cells were incubated 37C and 5% CO2 for 90 minutes. Next, the total volume of cell culture medium containing Ca2+ dye (from the Ca2+ flux assay conducted first) was aspirated and replaced with 25 uL/well pre-warmed staining solution with fluorescent probes for nuclei and mitochondria (2.2 ug/mL Hoechst 33342 and 0.2 uM MitoTracker Orange in cardiomyocyte maintenance medium with 1:500 penicillin/streptomycin solution). Microplates were then incubated at standard conditions for 15 minutes, the staining solution was aspirated, and 25 uL/well pre-warmed fresh maintenance medium containing 1:500 penicillin/streptomycin solution was added to each well to wash before proceeding to image acquisition. […]

Assay [2] in a line: BSK_BT_PBMCCytotoxicity: PBMC Cytotoxicity Assessment in the BioMAP Diversity Plus: BT Assay (AID 2284225).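 Also: PBMC viability measured by Alamar Blue dye reduction fluorescence.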 Particulars: primary human B cells with PBMC. An outline of the steps: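 75,000 cells/well; cpd 1 h → SEB + TSST-1 (20 ng/mL final each) → 90 h → Alamar Blue 6 h → fluor. 546/580 nm. DMSO = neg. control/baseline.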
A short description of assay [3]: CCTE_Mundy_HCI_Cortical_Synap_Neur_Matur_NeuriteLength: CCTE's Synaptogenesis and Neurite Maturation Assay in rat cortical cells for Neurite Length, Mundy Lab (AID 2284214). An outline of the steps:
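Neurite length in rat primary cortical cultures is imaged after MAP2, synaptophysin and Hoechst staining. Dosing starts DIV 7, ending DIV 12; DMSO serves as negative control and baseline.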

Assay [4] is described as follows: CCTE_Mundy_HCI_Cortical_Synap_Neur_Matur_NeuriteSpotCountPerNeuron: CCTE's Synaptogenesis and Neurite Maturation Assay in rat cortical cells for Neurite Spot Count per Neuron Count, Mundy Lab (AID 2284215). An outline of the steps: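 Rat primary cortical cultures given AraC at DIV 5, dosed from DIV 7 to DIV 12 with media change. Fixed, stained for MAP2, synaptophysin and Hoechst; neurite-associated synaptophysin puncta per neuron quantified by high-content imaging versus DMSO.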

A short description of assay [5]: CCTE_Mundy_HCI_Cortical_Synap_Neur_Matur_SynapseCount: CCTE's Synaptogenesis and Neurite Maturation Assay in rat cortical cells for Synapse Count, Mundy Lab (AID 2284218). An outline of the steps:
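Synapse count per neuron is measured in rat cortical neurons exposed to chemicals between DIV 7 and DIV 12, with glial growth arrested by AraC at DIV 5. Synaptophysin and MAP2 staining is imaged automatically; activity is fitted relative to DMSO.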

The nature of assay [6]: CCTE_Mundy_HCI_hN2_NOG_NeuriteCount: CCTE's Neurite Outgrowth Assay in human hN2 cells for Neurite Count, Mundy Lab (AID 2284219; active = hit-call score of the fitted dose curve at least 0.9, where 1 is the maximum). An outline of the steps:
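In this morphology assay, hNP1-derived neurons received test chemical 2 h post-plating and were fixed two days later in warm paraformaldehyde/sucrose containing Hoechst 33342. Neurites, labelled by rabbit anti-βIII-tubulin (1:800) and Alexa Fluor-488 (1:500), were counted automatically.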

Assay [7] is described as follows: CCTE_Mundy_HCI_hN2_NOG_NeuriteLength: CCTE's Neurite Outgrowth Assay in human hN2 cells for Neurite Length, Mundy Lab (AID 2284220; active = hit-call score of the fitted dose curve at least 0.9, where 1 is the maximum). An outline of the steps: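 Plate hNP1-derived neurons, then add chemical 2 h later as a 1/10 dilution. Stain with anti-βIII-tubulin then Alexa Fluor-488 secondary, and image automatically to measure neurite length.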
The nature of assay [8]: CCTE_Mundy_HCI_hN2_NOG_NeuronCount: CCTE's Neurite Outgrowth Assay in human hN2 cells for Neuron Count, Mundy Lab (AID 2284221; active = hit-call score of the fitted dose curve at least 0.9, where 1 is the maximum). As to the method:
CCTE_Mundy_HCI_hN2_NOG is a multiplexed, cell-based-readout assay that uses immature neurons derived from hNP1 neuroprogenitor cells with measurements taken at 50.33 hours after chemical dosing in a microplate: 96-well plate.CCTE_Mundy_HCI_hN2_NOG_NeuronCount is one of four components of the CCTE_Mundy_HCI_hN2_NOG assay. It measures cell viability related to number of neurons using High Content Imaging of fluorescently labelled markers.[…] Using a type of morphology reporter, loss -of-signal activity can be used to understand developmental effects.
Exposure starts 2 hours post-plating by adding 10 ul of the working solution to 90 ul of media in the wells for a 1/10 dilution. Forty-eight hours after chemical treatment cells are fixed by direct addition of 100 ul of warm (37C) Dulbecco's phosphate buffered saline (DPBS) fixative solution containing 8% paraformaldehyde, 8% sucrose, and 0.1% of 3 mg/ml Hoechst 33342 into each well. Primary antibodies are prepared by dilution in Immunocytochemical Staining Buffer (ISB), 10X Dulbecco's PBS, 0.1% Saponin, 5% Bovine Serum Albumin, 0.5% NaN3 (Sodium Azide) and betaIII-tubulin (rabbit anti-betaIII-tubulin, 1:800) followed by Alexa Fluor-488 secondary (1:500) to label neuronal cell bodies and neurites. A Cellomics ArrayScan VTi HCS Reader is used for automated image acquisition and analysis of neurite outgrowth.

Assay [9] in a line: CCTE_Mundy_HCI_Cortical_Synap_Neur_Matur_NeuriteCount: CCTE's Synaptogenesis and Neurite Maturation Assay in rat cortical cells for Neurite Count, Mundy Lab (AID 2284222).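 As to outcome: exposure from day 7 to day 12 in vitro with readout at day 12.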 An outline of the steps: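 Chemical exposure runs DIV 7–12 in rat cortical cultures, glia suppressed by AraC at DIV 5; measurement is at DIV 12. Imaging-derived neurite counts are fitted against DMSO baseline.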

Assay [10] is described as follows: CCTE_Mundy_HCI_hNP1_Pro_ResponderAvgInten: CCTE's Proliferation Assay in human neuroprogenitor cells, Mundy Lab (AID 2284224; active = hit-call score of the fitted dose curve at least 0.9, where 1 is the maximum). An outline of the steps: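 Proliferation was scored as BrdU labelling intensity in human neural progenitors derived from WA09 embryonic cells, measured 26.25 hours after chemical dosing. Activity was fitted relative to DMSO.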

Molecules are shown by their SMILES. “And” between values parts separate entries of the source, which are not always exact repeats. Equal entries are not always repeated. Records with an inconclusive call do not appear. More than one record can exist for a structure, and the calls need not agree. The source made the active and inactive calls. The calls were made as follows, unless noted: active = hit-call score of the fitted dose curve at least 0.9, where 1 is the maximum; inactive = score below 0.9.

For the compound `CC(C)C(=O)Nc1ccc([N+](=O)[O-])c(C(F)(F)F)c1`, the outcome in assay [1] was inactive.

Regarding `OC(O)(C(F)C(O)(O)C(F)(F)F)C(F)(F)F`, the result in [2] was inactive.

By AC50 is commonly meant the concentration giving half of the maximal activity seen. Consider `COc1cc2c(c(OC)c1OC)-c1ccc(OC)c(=O)cc1[C@@H](NC(C)=O)CC2`, for which the AC50 in assay [3] is 35.4 nM (active); in assay [4], 29.7 nM (active); in [5], 30.2 nM (active); in assay [6], 9.66 nM (active); in assay [7], 9.31 nM (active); in assay [8], 26.2 nM (active). Moreover, in [9], the AC50 was 440 nM (active). For the same compound, the outcome in assay [1] was inactive.

On to `CCN(CC)C(=S)SSC(=S)N(CC)CC`, for which, in [1], the half-maximal activity concentration (AC50) is 8820 nM (active).

Regarding `Nc1ccn([C@@H]2O[C@H](CO)[C@@H](O)[C@@H]2O)c(=O)n1`, the half-maximal activity concentration (AC50) is 11900 nM (active) in assay [3]; 12400 nM (active) in assay [4]; 12400 nM (active) in assay [5]; 12.6 µM (active) and 15 µM (active) in assay [9]; 9.56 nM (active) and 3.83 nM (active) in assay [10]. Further, the outcome in assay [3], in assay [4] and in assay [5] was inactive.

For `S=P(N1CC1)(N1CC1)N1CC1`, in assay [2], the outcome was inactive.

As for `NC(=O)N1c2ccccc2C=Cc2ccccc21`, the result in assay [3], in assay [4], in [5], in [6], in assay [7] and in [8] was inactive. The outcome in assay [9] was inactive.

In the case of `NNC(=O)c1ccncc1`, the compound was called inactive in [3], in assay [4], in assay [5], in assay [6], in [7] and in [9].

Regarding `c1ccc2c(c1)-c1cccc3c1c-2cc1ccccc13`, in assay [1], the half-maximal activity concentration (AC50) was 4530 nM (active).

Regarding `C[C@]12C=CC(=O)C=C1CC[C@H]1[C@@H]3C[C@@H](O)[C@](O)(C(=O)CO)[C@@]3(C)C[C@H](O)[C@@]12F`, the AC50 in assay [3] is 2590 nM (active); in assay [4] it was 3000 nM (active); in assay [5] it was 4200 nM (active); in assay [9], 18800 nM (active). In addition, the call in assay [10] was inactive.

Regarding `OC(Cn1cncn1)(Cn1cncn1)c1ccc(F)cc1F`, the compound was called inactive in assay [3], in [4], in assay [5], in assay [6], in assay [7] and in [9].

For `OCc1c[nH]c2ccccc12`, in [2], the result was inactive.

With `FC(F)=C(F)C(F)(F)C(F)(F)C(F)(F)C(F)(F)C(F)(F)C(F)(F)F`, the outcome in [2] was inactive.

`Cn1cc[nH]c1=S`: the result in assay [3], in assay [4], in assay [5] and in assay [9] was inactive.

For `NCC(F)(F)C(F)(F)C(F)(F)C(F)(F)F`, in assay [2], the result was inactive.

In the case of `Cc1cccc(O)c1C`, the outcome in assay [2] was inactive.

For `OCCC(F)(F)C(F)(F)C(F)(F)C(F)(F)F`, the outcome in assay [2] was inactive.

Take `c1ccc2cc3ccccc3cc2c1`: the outcome in assay [3], in [4], in assay [5] and in [9] was inactive. Moreover, the half-maximal activity concentration (AC50) in [1] was 20200 nM (active).

Take `O=C(Cl)C(F)(F)C(F)(F)C(F)(F)C(=O)Cl`: the result in assay [2] was inactive.

On to `FC(F)C(F)(F)COCC1CO1` (stereo not given), for which the outcome in assay [2] was inactive.

Consider `O=S(=O)(O)CCC(F)(F)C(F)(F)C(F)(F)C(F)(F)C(F)(F)C(F)(F)F`, for which the outcome in [2] was inactive.

Regarding `FC(F)(F)COC(OCC(F)(F)F)OCC(F)(F)F`, the outcome in assay [2] was inactive.

For `CCCC(CCC)C(=O)O`, the compound was classed as inactive in [3], in [4], in assay [1], in assay [5], in [6] and in assay [7]. Besides, the outcome in [8] and in assay [9] was inactive.

As to `C[Si](C)(C)C(F)(F)C(F)(F)C(F)(F)F`, in [2], the outcome was inactive.

In the case of `FC(F)(F)C(F)(F)C(F)(F)C(F)(F)C(F)(F)C(F)(F)I`, the compound was called inactive in assay [10] and in assay [2].

As to `OC[C@H]1O[C@@](CO)(O[C@H]2O[C@H](CO)[C@@H](O)[C@H](O)[C@H]2O)[C@@H](O)[C@@H]1O`, the outcome in assay [1] was inactive.
